Compounds with a hit are over-represented: about 3.8% of the library has one in this group of screens.
HSF1 inhib: HSF1 inhibitors in luciferase reporter cells, primary screen, cell-based, NIH3T3, luminescence | activity change, negative = inhibition, % at 7.5 µM (by protocol) | 300,000 compounds, 0.77% hits | NIH3T3-HGL HSE-luciferase, MG132-induced, luminescence 8 h; active compounds read low | AID 2098, 2009;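 active = more than half of replicate wells show activity change below -50%, luminescence cut by over half; inconclusive = some wells, but at most half, below -50%; inactive = no replicate well below -50%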;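 also: luciferase reports HSF-1 transcriptional activity via heat shock element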
NALP1 inh: NALP1 inflammasome inhibitors in reconstituted yeast, colorimetric, S. cerevisiae, triplicate retest; inhibition, % at 10 µM; AID 2071, 2009; 280,000 compounds, 0.61% hits; S. cerevisiae NALP1/ASC/caspase-1 growth, X-gal OD620, 72 h; in the data active = inhibition mostly above about 24%, no sharp cut-off; inactive = mostly below about 32%
HSP90 inh: HSP90 inhibitors, primary screen, cell lysate, luminescence; Rabbit reticulocyte lysate, luciferase refolding luminescence, 3 h; inhibition, % at 5.6 µM; 290,000 compounds, 0.91% hits; AID 1789, 2009;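 active = inhibition above the screen-wide mean plus 3 SD, computed separately per campaign, cut at about 16% in these data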;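 also: inhibitors lower the luminescence because luciferase stays unfolded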
Hsp70 act: Hsp70 transcriptional activators, primary screen, cell-based, HeLa, Hsp70 promoter luciferase, luminescence, 10 µM; HeLa Hsp70 promoter luciferase reporter; scaled: vehicle 0, proteasome-inhibitor control 100%; activation, % at 10 µM; 200,000 compounds, 0.04% hits;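 active = activation above the mean across all tested compounds plus 3 SD, cutoff set per campaign, cut at about 5.5% in these data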
pCIP destab: p/CIP-EGFP fusion destabilizers, primary screen, fluorescence, F442A cells | 16 h | decrease of EGFP signal, % at 10 µM | 290,000 compounds, 0.01% hits | AID 1984, 2009;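 active = EGFP signal decrease of at least 30% at 10 µM or well 3 SD below plate mean, unless failing retest; inactive = the rest, including hits failing retest or dose response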
HSF-1 act: HSF-1 activators, primary screen, NIH3T3-HGL cells, MG132 stress, luminescence, single point. NIH3T3-HGL HSF-1 luciferase reporter, 8 h; 100% = twice DMSO control signal. AID 504408, 2011. 300,000 compounds, 1.7% hits. activation, % at 9 µM;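 active = mean replicate activation of at least 50% with a set share of replicates each reaching 50%; inconclusive = only one of those two conditions met; inactive = mean below 50% and too few replicates reaching it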
A number is an active result; - = inactive; ? = inconclusive; . = no result given.

SMILES	HSF1 inhib	NALP1 inh	HSP90 inh	Hsp70 act	pCIP destab	HSF-1 act
O=Cc1ccc(-c2nc3ccccc3s2)o1	-	-	-	-	-	63
Cc1ccc(NC(=O)C(=Cc2ccc(C(=O)O)cc2)C(=O)Nc2ccc(C)cc2C)c(C)c1	-	-	-	.	-	555
Cc1ccc2oc(C(=O)N3CCN(c4cccc(C)n4)CC3)c(C)c2c1	-	-	-	.	-	-
CCCCCCn1cnc2c(oc3nc4c(cc32)CCCC4)c1=O	-	-	-	-	-	-
Fc1ccc(-c2nn(-c3ccccc3)cc2CNCc2ccccc2)cc1	-	-	-	-	-	-
CC(C)c1ccc(NC2(C#N)C(=O)Nc3ccccc32)cc1 (stereo not drawn)	-61	-	-	-	-	-
Cc1cc(C)cc(NC(=O)CN(C)S(=O)(=O)c2cnc[nH]2)c1	-	-	-	-	-	80
O=C1/C(=C/c2cccc(O)c2)SC(=S)N1CC1CCCO1 (stereo not drawn)	-	-	-	.	-	-
O=C(Nc1cccc2cccnc12)c1cc(F)c(F)cc1Cl	-	-	-	.	-	-
Oc1ccc(N=Cc2ccc(OCc3ccccc3)cc2)cc1	-	-	-	-	-	65
CC(/C=N/NC(=O)c1ccc(Br)cc1)=C\c1ccccc1	-	36	-	-	-	-
CC(O)CCc1nc2ccc(C(=O)O)cc2[nH]1 (stereo not drawn)	-	-	-	-	-	-
CC(=O)c1ccc(NC(=O)C2C3C=CC(O3)C2C(=O)O)cc1 (stereo not drawn)	-	-	-	.	-	58
Nc1c(N2CCCC2)c2ccccc2oc1=O	-	-	-	-	-	-
CS(=O)(=O)c1ccccc1-c1nnc(NC(=O)c2cccc(N3C(=O)CCC3=O)c2)o1	-	.	.	.	.	-
CCOC(=O)/C=C(\C)Nc1cc(C)nn1-c1ccccc1	-	-	-	-	-	53.9
O=C(O)c1cc(-n2[nH]c(=O)c3ccccc3c2=O)ccc1Cl	-	-	-	.	-	-
Cn1cc(C(=O)c2ccccc2)cc1-c1nc2ccccc2n1C	-	-	-	-	-	-
CC(=O)Nc1ccc(/C=N/Nc2nc3ccccc3[nH]2)cc1	-	-	-	-	-	128
Cc1ccc(S(=O)(=O)Nc2cccc(C(=O)N3CCCC3)c2)cc1F	-	.	.	.	.	-
COc1ccccc1C(=O)Nc1cc(C)ccc1NC(=O)c1ccco1	-	-	-	.	-	-
CCCCC(=O)Nc1cccc(NC(=O)c2cccc(Br)c2)c1	-62.3	-	-	-	-	-
CC(=O)O[C@]1(C(C)=O)CCC2C3C=C(C)C4=CC(=O)CC[C@]4(C)C3CC[C@@]21C (stereo partly drawn)	-	-	-	.	-	-
CNC(=O)Cn1nc(C)c2ccccc2c1=O	-78.3	-	-	-	-	-
CN(C)c1ccc(/C=C/C(=O)c2ccccc2O)cc1	-	-	-	-	-	57.9
SMILES	HSF1 inhib	NALP1 inh	HSP90 inh	Hsp70 act	pCIP destab	HSF-1 act
CCOC(=O)N/N=C/c1c(C)nn(-c2cccc(C(F)(F)F)c2)c1Cl	-	-	-	-	-	-
COc1cc(C(=O)OCn2nnc3ccccc3c2=O)cc(OC)c1OC	-	-	-	-	-	-
COc1ccc(-c2nc3ccccc3c(=O)o2)cc1OC	-	-	-	-	-	-
C/C(=N\Nc1nc2ccccc2[nH]1)c1ccccn1	-	-	19	.	-	-
O=C(CN1CCSC1=NCc1ccccc1)c1ccccc1	-	-	-	-	-	-
O=C(NCCc1ccccc1)C(=O)c1cn(CC(=O)N2CCCC2)c2ccccc12	-	-	-	.	-	52
Cc1occc1C(=O)Nc1cc(C(F)(F)F)ccc1Cl	-65	-	-	-	-	-

From PubChem
